# Data as given in the supplement of paper PMC12297408.
# Structures can show the parent of a compound that is named as a salt. A number with no mark means an inactive call.
# Test system: Plasmodium falciparum NF54/iGP1_RE9H ulg8 stage V gametocytes
# Assay: gametocyte viability (luciferase signal relative to DMSO control) (% of DMSO control); higher = less gametocytocidal activity, active = 50 or less
# Settings: concentration: 1 µM; exposure time: 72 h
# Protocol: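 Synchronous P. falciparum NF54/iGP1_RE9H ulg8 mature stage V gametocytes (day 12) were exposed to Cayman Epigenetics Screening Library compounds at 10 µM or 1 µM for 72 h at 37 °C. Viability was read as RE9H luciferase bioluminescence, normalised to DMSO plate controls (100%); 50 µM methylene blue was the positive control.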
row,Structure (SMILES),gametocyte viability
1,O=C(NCc1ccccc1)c1c(/N=C/c2c(O)ccc3ccccc23)sc2c1CCCC2,103
2,O=C(CCCCCCC(=O)Nc1cccnc1)NO [Pyroxamide],90.7
3,C#CCC(CCCCCC)C(=O)O (stereo not given) [2-hexyl-4-Pentynoic Acid],89.2
4,CCCCCCCCCCCCCCCc1cccc(O)c1C(=O)O [Anacardic Acid],84.7
5,O=C(/C=C/c1cccc(C(=O)NO)c1)NO,89.2
6,CN(C)c1ccc(C(=O)NCCCCCC(=O)NO)cc1,76.2
7,CN1CCN(c2ccc(-c3cccc(CN4CCOCC4)c3)cc2NC(=O)c2c[nH]c(=O)cc2C(F)(F)F)CC1,89.4
8,"CC(=O)OCC1OC(n2cnc(N)nc2=O)C(OC(C)=O)C1OC(C)=O (stereo not given) [2',3',5'-triacetyl-5-Azacytidine]",87.3
9,O=C(NCC(=O)N1CCCC1)Nc1ccc2cnccc2c1,91.7
10,O=C(/C=C/C#Cc1cccc(NS(=O)(=O)c2ccccc2)c1)NO [Oxamflatin],101
11,Nc1nccc2c1ncn2C1C=C(CO)C(O)C1O (stereo not given) [3-Deazaneplanocin A],88.8
12,CN1CCN(C(=O)CNC2CC2c2ccc(OCc3ccccc3)cc2)CC1 (stereo not given) [RN-1 (hydrochloride)],89.1
13,O=C(O)CNC(=O)C(=O)O [N-Oxalylglycine],87.3
14,CC1CC/C(=N\Nc2nc(-c3ccc(Cl)cc3)cs2)C1 (stereo not given) [CPTH6 (hydrobromide)],86.6
15,CC1(C)C(=O)NC2=C1C(=O)C(=O)c1ccccc12,88.9
16,CNCCN1CCC(OCc2ccccc2)CC1 [MS049 (hydrochloride)],84.2
17,Cn1cc(CNCC2CCN(c3ncc(C(=O)NO)cn3)CC2)c2ccccc21,62
18,O=C(NC[C@H](O)CN1CCc2ccccc2C1)c1ccnc(NC2CCC2)c1,80.7
19,CCOC(=O)NCCCC(=O)NCCc1ccccc1,89.7
20,O=Nc1ccc(O)c2ncccc12 [5-Nitroso-8-quinolinol],88.4

# Same assay, conditions: concentration: 10 µM; exposure time: 72 h
row,Structure (SMILES),gametocyte viability
1,O=C(NCc1ccccc1)c1c(/N=C/c2c(O)ccc3ccccc23)sc2c1CCCC2,94.2
2,O=C(CCCCCCC(=O)Nc1cccnc1)NO [Pyroxamide],63.8
3,C#CCC(CCCCCC)C(=O)O (stereo not given) [2-hexyl-4-Pentynoic Acid],95.4
4,CCCCCCCCCCCCCCCc1cccc(O)c1C(=O)O [Anacardic Acid],82.9
5,O=C(/C=C/c1cccc(C(=O)NO)c1)NO,75.4
6,CN(C)c1ccc(C(=O)NCCCCCC(=O)NO)cc1,52
7,CN1CCN(c2ccc(-c3cccc(CN4CCOCC4)c3)cc2NC(=O)c2c[nH]c(=O)cc2C(F)(F)F)CC1,94.1
8,"CC(=O)OCC1OC(n2cnc(N)nc2=O)C(OC(C)=O)C1OC(C)=O (stereo not given) [2',3',5'-triacetyl-5-Azacytidine]",85.8
9,O=C(NCC(=O)N1CCCC1)Nc1ccc2cnccc2c1,93.4
10,O=C(/C=C/C#Cc1cccc(NS(=O)(=O)c2ccccc2)c1)NO [Oxamflatin],168
11,Nc1nccc2c1ncn2C1C=C(CO)C(O)C1O (stereo not given) [3-Deazaneplanocin A],88.1
12,CN1CCN(C(=O)CNC2CC2c2ccc(OCc3ccccc3)cc2)CC1 (stereo not given) [RN-1 (hydrochloride)],72.8
13,O=C(O)CNC(=O)C(=O)O [N-Oxalylglycine],85.3
14,CC1CC/C(=N\Nc2nc(-c3ccc(Cl)cc3)cs2)C1 (stereo not given) [CPTH6 (hydrobromide)],82.2
15,CC1(C)C(=O)NC2=C1C(=O)C(=O)c1ccccc12,85.2
16,CNCCN1CCC(OCc2ccccc2)CC1 [MS049 (hydrochloride)],79.7
17,Cn1cc(CNCC2CCN(c3ncc(C(=O)NO)cn3)CC2)c2ccccc21,66.3
18,O=C(NC[C@H](O)CN1CCc2ccccc2C1)c1ccnc(NC2CCC2)c1,79.5
19,CCOC(=O)NCCCC(=O)NCCc1ccccc1,94.3
20,O=Nc1ccc(O)c2ncccc12 [5-Nitroso-8-quinolinol],11.5 (active)
